Source: article PMC5540273 (PLoS ONE, 2017)

tested on: DDR2; conditions: concentration: 1 μM, replicates: in singlicate; n = 1
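Also: KINOMEscan kinase panel screen.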

Row | Structure (SMILES) | %Inh [%]
1 | CN1C(=O)C(Nc2ccccc2)=C(c2ccccc2)C1=O [SB-300079] | 37
2 | CCC(=O)c1c(-c2ccccc2)c2cc(Cl)ccc2c(=O)n1Cc1ccc(C(=O)O)cc1 | 34
3 | COc1cc(Nc2nccc(N3CCC(NC(=O)C(C)c4ccc(Cl)cc4)C3)n2)cc(OC)c1OC (stereo not drawn) [GSK1379757] | 6
4 | O=C(NCc1cccs1)c1cc(C(=O)c2c(Cl)cccc2Cl)c[nH]1 [GW823670] | 0
5 | Cl.c1ccc(Cn2cnc3cc(Nc4ncnc5ccccc45)ccc32)cc1 [GW272142] | 14
6 | COc1cc2ncn(-c3cc(OCc4ccc(S(C)(=O)=O)cc4)c(C(N)=O)s3)c2cc1OC [GW869979] | 2
7 | CCS(=O)c1ccc(-c2coc3ccc(-c4nnc(C)o4)cc23)cc1 (stereo not drawn) | 16
8 | O=C(Nc1n[nH]c2nc(-c3ccccc3)c(Br)cc12)C1CC1 [SB-708998] | 9
9 | Cl.NS(=O)(=O)c1cccc(Nc2cc(-c3ccc(F)cc3)n[nH]2)c1 [GW824645] | 45
10 | COC(=O)c1c(-c2ccccc2)c2cc(Br)ccc2c(=O)n1Cc1ccc(NC(=O)CCC(=O)O)cc1 | 22
11 | CCCNC(=O)Nc1ccc(Oc2ncnc3ccn(C)c23)cc1 | 8
12 | FC(F)(F)c1ccc(-c2ncn(CCCN3CCOCC3)c2-c2ccncc2)cc1 [SB-217780] | 0
13 | Cc1c(Cn2c(C)nn3c(=O)cc(N4CCO[C@H](C)C4)nc23)cccc1C(F)(F)F [GSK2373690] | 2
14 | COc1cccc(-n2cnc3c(N)ncnc32)c1 [SKF-97416] | 21
15 | Nc1nc(N)c2nc(-c3ccccc3)[nH]c2n1 [SKF-12778] | 9
16 | COc1ccc(CNC(=O)NC2CCN(c3ccnc(Nc4ccc(F)cc4)n3)C2)cc1 (stereo not drawn) [GSK1379706] | 63
17 | COc1cccc(C2=C(N(C)c3ccccc3)C(=O)NC2=O)c1 [SB-334865] | 22
18 | COc1ccc(-c2cc3c(C)nc(N)nc3n([C@H]3CC[C@H](OCCO)CC3)c2=O)cn1 | 0

Row | Structure (SMILES) | %Inh [%]
19 | Nc1ncnc2c1ncn2-c1cccc2ccccc12 [SKF-97184] | 59
20 | Cc1ccc(-c2ccc3c(ccc4sc5c(c43)NC[C@@H](C)N=C5N(C)C)n2)cn1 | 0
21 | COc1cccc(C2=C(Nc3cccc(C(=O)O)c3)C(=O)NC2=O)c1 [SB-390770] | 6
22 | Cc1nc(N(C)[C@H]2CN(C(=O)CC#N)CC[C@H]2C)c2cc[nH]c2n1 | 2
23 | CN(C)c1cc(-c2ccc3c(N)n[nH]c3c2)nc(N)n1 [GSK2219329] | 0
24 | COc1ccc(-c2cc3c(C)nc(N)nc3n([C@H]3CC[C@H](O)CC3)c2=O)cn1 | 0
25 | OCCCNc1nccc(-c2c(-c3cccc(C(F)(F)F)c3)nn3cc(C(F)(F)F)ccc23)n1 [GW630813] | 40
26 | O=C(Nc1n[nH]c2cc(-c3ccccc3F)ccc12)C1CC1 [SB-733371] | 6
27 | Nc1nc(-c2ccccc2F)c(-c2ccnc3ccccc23)s1 [GW560459] | 34
28 | Cn1c(=O)c(F)c(Nc2ccc(I)cc2F)c2c(=O)n(OC[C@H](O)CO)cnc21 | 25
29 | Cc1cc(Nc2nc(-c3cccc(C)n3)nc3ccccc23)ccn1 [GW872411] | 0
30 | COc1cc2nccc(Nc3ccc(OCc4ccc(NC(C)=O)cc4)cc3)c2cc1OC.Cl [GW440135] | 45
31 | Cc1nnc(-c2ccc(C)c(-c3ccc(C(=O)O)cc3)c2)o1 [GW608005] | 1
32 | CCS(=O)(=O)c1ccc(OC)c(Nc2ncc(-c3ccc(F)cc3)o2)c1.Cl [GW591947] | 4
33 | CCc1ccc(-c2ccc3c(c2)-c2nn(C)cc2S(=O)(=O)N3C)cc1 | 41
34 | CCC(=O)c1c(-c2ccccc2)c2cc(Cl)ccc2c(=O)n1Cc1cc(S(C)(=O)=O)n(CCC(C)(C)O)n1 | 0
35 | C[C@@H]1CC[C@H](C(=O)NC2CCCCC2)CN1c1cc(-c2ccc3c(N)n[nH]c3c2)nc(N)n1 [GSK2291363] | 3
36 | O=c1cc(N2CCOCC2)nc2n(Cc3ccc(F)c(Cl)c3)ccn12 [GSK2297099] | 0
